In the library only some 4.1% were active in any assay of this set; here they are far more common.
aSyn 5UTR inh – MLPCN primary screen, SNCA 5' untranslated region | alpha-synuclein 5'UTR reporter, inhibitor activity | inhibition, % (tested at 7.5 µM) | 300,000 tested, 0.82% active | AID 1813, 2009; in the data active = inhibition above about 60%; inconclusive = no clear call, values can overlap the other calls;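 also: H4 neuroglioblastoma cells stably carrying SNCA 5'UTR luciferase fusion; 0% = DMSO wells and 100% = positive control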
Mdm2-MdmX inh – inhibitors of human Mdm2-MdmX association, primary screen, cell-based, luminescence, split luciferase, SaOS-2, uHTS; Protein Mdm4 (Homo sapiens) + E3 ubiquitin-protein ligase Mdm2 (Homo sapiens), …; SaOS-2 split-luciferase Mdm2/MdmX complementation; inhibition, % at 8 µM; 330,000 tested, 3% active; AID 485346, 2010;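 active = inhibition of at least 50% at 8 µM in the primary screen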
CSC inhib – cancer stem cell viability inhibitors, primary screen, luminescence | cancer stem cell-like cells viability | inhibition, % at 7.5 µM | 300,000 tested, 1.1% active; in the data active = inhibition above about 75%; inconclusive = no clear call, values can overlap the other calls; tested in HMLE shEcad cells
Beta cell apopt – inhibitors of cytokine-induced beta cell apoptosis, primary screen, luminescence | INS-1E cytokine-induced death, ATP luminescence, 48 h; percent of positive-control rescue, neutral wells zero | protection from apoptosis, % (no concentration beside the values) | 300,000 tested, 0.8% active;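 active = Every replicate reaches about 75%, or at least half do and their mean reaches it too, limit read from the data; inconclusive = At least half of replicates reach the limit but their mean does not; inactive = Under half of replicates reach the limit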;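 also: 0% = cytokine-treated negative control wells and 100% = positive control rescue; higher means more ATP so stronger rescue from cytokine killing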
A1 inh – caspase 3/7 activation in MEF A1-2A-BIM cells, primary screen, A1 inhibitor project, cell-based, luminescence, HTS; Caspase-Glo 3/7 luminescence, 3 h; percent of clofoctol response, vehicle zero; caspase activation, % (no concentration beside the values); 330,000 tested, 0.066% active; AID 2462, 2010;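 active = over half of replicate activation scores above 10%, or exactly half above 10 with the replicate mean above 10; inconclusive = replicate mean below 10 yet half the replicates above 10; inactive = over half of replicates below 10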
Mdm2 MdmX conf – Mdm2-MdmX complex disruptors, retested hits, confirmation, luminescence, single concentration | shares compounds with Mdm2-MdmX inh | Mdm2-MdmX binding, luminescent assay | inhibition, % at 8 µM | 10,000 tested, 55% active | AID 489028, 2010; in the data active = inhibition above about 40%
Full FLuc ctr – full-length luciferase signal inhibition, confirmation, counter-screen for Mdm2/MdmX interaction inhibitor project, cell-based, single concentration, SaOS-2; shares compounds with Mdm2-MdmX inh; SaOS-2 full-length luciferase counterscreen, luminescence; inhibition, % at 8 µM; 6,200 tested, 77% active;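 active = mean inhibition at 8 µM reaching about 37%, which flags the compound as non-specific, limit read from the data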;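 also: p53-null SaOS-2 cells with luciferase driven by a doxycycline-inducible promoter; compound on cells about two nights before reading with doxycycline added after day one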
Starred values were filed as active, the others as inactive; ? = inconclusive; . = no result shown.

SMILES	aSyn 5UTR inh	Mdm2-MdmX inh	CSC inhib	Beta cell apopt	A1 inh	Mdm2 MdmX conf	Full FLuc ctr
COC(=O)C1=CN(c2cc(C)cc(C)c2)C=C(C(=O)OC)C1c1cccc(F)c1	28	53*	-1	15	0	37	106*
CC(=O)c1c(C)[nH]c(C(=O)OCC(=O)NNC(=O)c2ccc([N+](=O)[O-])cc2)c1C	.	13	-18	0	-2	.	.
Cc1ccc(C(=O)NCCN2C3=NC[C@@H](Cc4ccccc4)N3C[C@H]2Cc2ccc(O)cc2)cc1Br	-4	81*	39	12	0	25	.
Nc1nonc1-n1nnc(C(=O)N/N=C/c2cccc(F)c2)c1-c1ccc2c(c1)OCO2	1	-8	-3	0	0	.	.
CCC(NS(=O)(=O)c1ccc2c(c1)NC(=O)C(C)C(=O)N2)c1cccs1 (centres undefined)	1	7	0	1	1	.	.
Cn1c(/C=C/c2ccc(Br)cc2)c([N+](=O)[O-])c(=O)n(C)c1=O	-199	84*	46	-8	0	52*	24
CC(C)=C(C#N)c1nc2ccccc2s1	-29	19	-4	-6	0	.	.
CCCCCCCCCC[N+](C)(C)CC/C=C1/c2ccccc2Sc2ccc(Cl)cc21	19	83*	106*	91*	3	76*	19
O=C(NC1CCCCC1)C(c1ccc(F)cc1)N(Cc1ccccc1)C(=O)CN1C(=O)c2ccccc2S1(=O)=O (centres undefined)	22	61*	-4	3	-1	66*	94*
N=c1c2c(-c3ccccc3)c(-c3ccccc3)n(Cc3ccco3)c2ncn1CCCO	-30	61*	14	5	0	38	59*
CN=C1c2cc3cc(OC)ccc3n2CCN1Cc1ccccc1	28	.	.	.	.	.	.
Cc1nc2scc(C)n2c(=O)c1S(=O)(=O)NCC1CCN(Cc2ccc(F)cc2)CC1	-8	6	66	-4	0	.	.
CCCN(CCC)c1nc(-c2ccccn2)nc2ccccc12	-45	83*	34	135*	1	85*	25
CCCCNc1c(-c2ccc(OC)c(SC(C)CC)c2)nc2cc(C)ccn12 (centres undefined)	.	19	.	.	.	.	.
O=c1oc2cc(Oc3c([N+](=O)[O-])cc(C(F)(F)F)cc3[N+](=O)[O-])ccc2c2c1CCCC2	-7	67*	45	.	0	14	.
O=C(N/N=C\c1ccc([N+](=O)[O-])s1)c1cncc(Br)c1	77*	58*	63	84*	-1	44*	45*
CC(=O)Oc1ccc([C@@H]2COc3c(ccc4c3C=CC(C)(C)O4)C2)c(OC(C)=O)c1	-152	-67	-6	-2	0	.	.
O=C(CCNC(=O)C1CCN(S(=O)(=O)c2ccc(F)cc2)CC1)NCc1ccncc1	8	3	-3	-2	0	.	.
COc1ccc2[nH]c(=O)c3c(c2c1)OC(C)(C)C=C3	-3	90*	-3	-27	1	75*	57*
CCCCc1ccc(NC(=S)N2CCCC2)cc1	.	0	15	8	2	.	.
COc1ccc(N(CC(=O)NCc2ccc(C)cc2)S(=O)(=O)c2c(C)nn(C)c2C)cc1	-3	5	-9	5	-1	.	.
COc1cccc([C@@H]2Oc3ccc(OC)cc3C(=O)[C@H]2O)c1	-138	-3	11	20	-3	.	.
Nc1cc(N)c(OCC(F)(F)F)cc1OCC(F)(F)F	-9	78*	-7	6	0	14	.
CCN1C(=O)[C@@H]2[C@@H](c3ccc(-c4ccc(Cl)c(Cl)c4)cc3)N3CCC[C@@]3(C(=O)OC)[C@@H]2C1=O	.	36	38	-7	0	.	.
O=C(c1ccccc1)c1nc[nH]c1C(=O)Nc1ccccc1	-91	50*	18	13	0	30	65*
SMILES	aSyn 5UTR inh	Mdm2-MdmX inh	CSC inhib	Beta cell apopt	A1 inh	Mdm2 MdmX conf	Full FLuc ctr
CCCCC1CCC(C(=O)N(CCCC)c2c(N)n(CCCC)c(=O)[nH]c2=O)CC1 (centres undefined)	6	99*	54	49	1	28	.
COc1ccc(/C=C2\SC(=S)N(CCC(=O)N3CCCCC3)C2=O)cc1	26	64*	3	-16	0	46*	90*
Cn1c(COc2ccccc2O)[n+](C)c2ccccc21	12	-27	2	-1	1	.	.
CCCCN(CCCC)C(=S)N/N=C/c1c(C)[nH]n(-c2ccccc2)c1=O	93*	84*	-1	87*	-1	78*	45*
Cc1nn(CC(=O)NC2(C)CCS(=O)(=O)C2)c(C)c1S(=O)(=O)N(C)C (centres undefined)	.	4	-10	-1	1	.	.
COC(=O)c1c(C)n(-c2ccc(C)cc2)c2ccc(O)cc12	0	53*	.	.	.	46*	55*
O=c1c2ccccc2[nH]c(=S)n1CCN1CCCCC1	1	17	7	2	0	.	.
CCC(C)NC(=O)c1ccc(NC(=O)CC2SC(N3CCCC3)=NC2=O)cc1 (centres undefined)	.	27	-1	-3	0	.	.
O=[N+]([O-])c1cnc(Sc2ccncn2)s1	-1	97*	107*	109*	-3	100*	52*
CCOc1ccc(C(=O)NC(=S)Nc2ccccn2)cc1[N+](=O)[O-]	-104	88*	5	-3	-1	-14	.
O=C(Cn1cnc2scc(-c3ccc(F)cc3)c2c1=O)NCC(c1ccco1)N1CCCC1 (centres undefined)	.	21	.	.	.	.	.
CCN(CCCNC(=O)COc1cc(=O)n(C)c2ccccc12)c1ccccc1	20	21	-11	-4	1	.	.
C[C@@H](C[C@@H](O)[C@H](O)C(C)(C)O)[C@@H]1CC[C@]2(C)C3=CC[C@H]4C(C)(C)C(=O)CC[C@]4(C)[C@H]3CC[C@@]12C	-4	51*	-6	.	1	40*	96*
CCN1C(=O)C(CC(=O)Nc2ccc(OC)cc2)N(CCc2ccc(F)cc2)C1=S (centres undefined)	-3	4	24	15	-1	.	.
N#Cc1cc(C(=O)c2cc(Cl)ccc2O)cn(-c2ccccc2)c1=O	28	4	-7	8	0	.	.
COc1cc2c3c(c1)C(C)=CC(C)(C)N3C(=O)C2=O	-5	56*	11	14	0	26	.
CC1=C(/C=C/C(C)=C/C=C/C(C)=C\C(=O)O)C(C)(C)CCC1	39	60*	9	-17	2	49*	45*
O=C1Nc2ccc(F)cc2C12OCCO2	1	2	-1	0	2	.	.
CCOC(=O)c1sc2nc(C)nc(NCc3ccccc3)c2c1C	18	52*	1	-13	-1	26	113*

Screening results deposited in PubChem BioAssay by several laboratories.
